In PubChem BioAssay (NCATS):
Records with an inconclusive call do not appear. Active and inactive are the calls of the source. Unless noted, calls come from the whole dose curve; as a rule, active = well fitted curve in the direction sought with a large enough effect; inconclusive = small, poorly fitted or top-dose-only effect, or another doubt; inactive = no such curve, though single readings can be large; an effect the other way counts as inactive or inconclusive.

Experiments:
[1] = qHTS assay for measurement of the activity of small molecule inhibitors on Zika virus induced Caspase-3 activity in human iPSC derived neural progenitor cells (hNPCs) (AID 1224857); settings: hNPCs ZIKV-induced caspase-3/7, Caspase-Glo luminescence, 6 h; series mostly up to 45.7 µM; note: % of control where 0% means no effect; nearly all actives have a fitted effect of over 65% in size
Summary of the method: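 hNPCs seeded 350 cells/well, cultured 16–20 h; compounds added 1 h before ZIKV (2 FFU/cell), 37 C 6 h. Caspase-Glo 3/7 luminescence after 30 min RT; % inhibition from induction scaled to uninfected (0%) and infected (100%) wells.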

[2] = qHTS assay for measurement of the activity of small molecule inhibitors on Zika virus induced Caspase-3 activity in human astrocytoma cells (AID 1224859); settings: SNB-19 ZIKV-induced caspase-3/7, luminescence, 6 h; series mostly up to 45.7 µM;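 note: plate controls were ZIKV-infected untreated cells for no effect and uninfected cells for full effect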
Summary of the method: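 Luminescence read-out (Caspase-Glo 3/7, 30 min RT) of caspase activity in SNB-19 cells infected 6 h with ZIKV, 2 FFU/cell, after 1 h compound pretreatment; % inhibition from induction normalised to uninfected (0%) and infected (100%) wells.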

[3] = NS1 protein of Zika virus - qHTS assay to identify small molecule inhibitors in human HEK 293 cells (AID 1347053); settings: HEK293 ZIKV MR766 infection, NS1 TR-FRET, 24 h; series mostly up to 46.1 µM;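 note: plate controls were infected untreated cells for no effect and uninfected cells for full effect; nearly all actives have a fitted effect of over 55% in size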
Summary of the method: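 Readout was TR-FRET using paired anti-NS1 antibodies after 24 h infection of HEK 293 cells with ZIKV MR766 (MOI = 0.5). Compound preceded virus by 1 h; reduced signal reflects lower NS1 expression.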

[4] = qHTS of pediatric cancer cell lines to identify multiple opportunities for drug repurposing: Primary screen for TC32 cells (AID 1347089); settings: TC32 Ewing sarcoma viability, CellTiter-Glo luminescence, 48 h; series mostly up to 45.8 µM; note: % is set by controls: 0 for no effect and ±100 for the full control effect; nearly all actives have a fitted effect of over 60% in size
Summary of the method: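 Measured quantity: luminescence from CellTiter-Glo, reflecting metabolically active TC32 cells following 48 h of compound. Curves came straight from multi-point titrations, with 8 or 11 points in primary and 11 in confirmatory screening.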

[5] = qHTS of pediatric cancer cell lines to identify multiple opportunities for drug repurposing: Primary screen for DAOY cells (AID 1347090); settings: DAOY medulloblastoma viability, CellTiter-Glo luminescence, 48 h; series mostly up to 46 µM;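 note: plate controls were DMSO for no effect and bortezomib for full effect; nearly all actives have a fitted effect of over 55% in size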
Summary of the method: (§1)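 Cell viability, CellTiter-Glo luminescence; 500-1,000 cells/well, 8- or 11-point titration, 48 h compound exposure at 37 degrees C, 5% CO2. Controls: DMSO neutral, bortezomib 2.3 µM final as positive.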

[6] = qHTS of pediatric cancer cell lines to identify multiple opportunities for drug repurposing: Primary screen for SJ-GBM2 cells (AID 1347091); settings: SJ-GBM2 viability, CellTiter-Glo luminescence, 48 h; series mostly up to 46 µM;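 note: plate controls were DMSO neutral control for no effect and bortezomib for full effect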
Summary of the method: as §1

[7] = qHTS of pediatric cancer cell lines to identify multiple opportunities for drug repurposing: Primary screen for SK-N-MC cells (AID 1347093); settings: SK-N-MC viability, CellTiter-Glo luminescence, 48 h; series mostly up to 46 µM;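 note: plate controls were DMSO neutral control for no effect and bortezomib for full effect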
Summary of the method: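 Metabolically active cells were quantified by ATP-dependent luminescence (CellTiter-Glo, 15 min at room temperature) following 48 h treatment. Cells had been plated at 500-1,000 per well and settled for 5 h beforehand.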

[8] = qHTS of pediatric cancer cell lines to identify multiple opportunities for drug repurposing: Primary screen for NB-EBc1 cells (AID 1347095); settings: NB-EBc1 neuroblastoma viability, CellTiter-Glo luminescence, 48 h; series mostly up to 46 µM;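 note: plate controls were DMSO neutral control for no effect and bortezomib for full effect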
Summary of the method: (§2)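 Primary screen of approved and investigational compounds on cells in growth media at 37 degrees C, 5% CO2. MIPE set at 11-point and NPC set at 8-point dilutions; viability scored by ATP-based luminescence at 48 hours.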

[9] = qHTS of pediatric cancer cell lines to identify multiple opportunities for drug repurposing: Primary screen for U-2 OS cells (AID 1347096); settings: U-2 OS viability, CellTiter-Glo luminescence, 48 h; series mostly up to 46 µM;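 note: plate controls were DMSO wells for no effect and bortezomib positive control wells for full effect; nearly all actives have a fitted effect of over 50% in size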
Summary of the method: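 Cells (500-1,000/well) rested 5 h, then received compounds for 48 h; metabolically active cells were measured by CellTiter-Glo luminescence. Final concentrations spanned up to 46 µM (MIPE, 11-point) or 0.59 nM-46 µM (NPC, 8-point) in primary screens, 11-point in follow-ups.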

[10] = qHTS of pediatric cancer cell lines to identify multiple opportunities for drug repurposing: Primary screen for Saos-2 cells (AID 1347097); settings: Saos-2 viability, CellTiter-Glo ATP luminescence, 48 h; series mostly up to 46 µM; note: nearly all actives have a fitted effect of over 40% in size; note: potency is the fitted concentration of half-maximal effect; for activity change, negative = cytotoxic: % is set by controls: 0 for no effect and ±100 for the full control effect
Summary of the method: as §2

[11] = qHTS profiling of the MIPE4 collection as inhibitors of Plasmodium falciparum (HB3) proliferation (AID 743347; call rule not given here;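 note: plate controls were DMSO vehicle wells for no effect and artemisinin wells for full effect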); settings: P. falciparum HB3 in erythrocytes, SYBR Green DNA, 72 h; at 28.5 µM (top of the series) unless noted
Summary of the method: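 Parasite DNA was quantified by SYBR Green I fluorescence (ex 485, em 535 nm) after overnight lysis in saponin/Triton buffer at room temperature. Cultures at 0.3% parasitemia and 2.5% hematocrit were first exposed to compound for 72 h at 37 C; signals were normalised to artemisinin (0.29 uM) and vehicle wells.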

[12] = qHTS of pediatric cancer cell lines to identify multiple opportunities for drug repurposing: Primary screen for A673 cells (AID 1347092); settings: A673 Ewing sarcoma viability, CellTiter-Glo ATP luminescence, 48 h; series mostly up to 46 µM; note: % is set by controls: 0 for no effect and ±100 for the full control effect; nearly all actives have a fitted effect of over 45% in size
Summary of the method: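 Cells are plated, rested 5 h, dosed by pintool, incubated 48 h, then lysed with CellTiter-Glo and read by luminescence. DMSO is the neutral control; bortezomib at 2.3 uM final is the positive control.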

[13] = qHTS of pediatric cancer cell lines to identify multiple opportunities for drug repurposing: Primary screen for BT-37 cells (AID 1347094); settings: BT-37 viability, CellTiter-Glo luminescence, 48 h; series mostly up to 57.3 µM;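 note: plate controls were DMSO for no effect and bortezomib for full effect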
Summary of the method: as §2

C[C@H](N)C(=O)N[C@@H](C)C(=O)NC1[C@H]2CN(c3nc4c(cc3F)c(=O)c(C(=O)O)cn4-c3ccc(F)cc3F)C[C@@H]12 (stereo not given in full)
inactive: Potency [1] | outcome [2] | Potency [3] | Potency [4] | Potency [5] | Potency [6] | Potency [7] | Potency [8] | Potency [9] | Potency [10]

NCC[C@H](O)C(=O)N[C@@H]1C[C@H](N)[C@@H](O[C@H]2O[C@H](CN)[C@@H](O)[C@H](O)[C@@H]2O)[C@H](O)[C@@H]1O[C@H]1O[C@H](CO)[C@@H](O)[C@H](N)[C@@H]1O
94.3% [at 0.217 µM]: growth, % of control [11]
inactive: activity change, negative = inhibition [1] -1.8% [at 0.568 µM] | activity change, negative = inhibition [2] 13.4% [at 0.568 µM] | activity change, negative = inhibition [3] -0.409% [at 0.593 µM] | activity change, negative = cytotoxic [4] 10.2% [at 0.594 µM] | activity change, negative = cytotoxic [5] 11.4% [at 0.597 µM] | activity change, negative = cytotoxic [6] 26.2% [at 0.597 µM] | activity change, negative = cytotoxic [12] -3.3% [at 0.597 µM] | activity change, negative = cytotoxic [13] 11.5% [at 0.745 µM] | activity change, negative = cytotoxic [8] 17.9% [at 0.597 µM] | activity change, negative = cytotoxic [9] 14.2% [at 0.597 µM] | activity change, negative = cytotoxic [10] 9.12% [at 0.597 µM]

C[C@@H]1C[C@H]2[C@@H]3CCC4=CC(=O)C=C[C@]4(C)[C@@]3(F)[C@@H](O)C[C@]2(C)[C@@]1(O)C(=O)COC(=O)c1ccncc1
inactive: Potency [1] | outcome [2] | Potency [3] | Potency [4] | Potency [5] | Potency [6] | Potency [12] | Potency [13] | Potency [8] | Potency [9] | Potency [10]

CC(=O)c1ccc(O)c(C(N)=O)c1
inactive: Potency [1] | outcome [2] | Potency [3] | Potency [4] | Potency [5] | Potency [6] | Potency [12] | Potency [13] | Potency [8] | Potency [9] | Potency [10]

CCOC(=O)c1ccc(O)c(O)c1
inactive: Potency [1] | outcome [2] | Potency [3] | Potency [4] | Potency [5] | Potency [6] | Potency [12] | Potency [13] | Potency [9]

CCOC(=O)c1cc(=O)c2c(OCC(COc3cccc4oc(C(=O)OCC)cc(=O)c34)OC(=O)[C@@H](N)CCCCN)cccc2o1
inactive: Potency [1] | outcome [2] | Potency [3] | Potency [4] | Potency [5] | Potency [6] | Potency [12] | Potency [8] | Potency [9] | Potency [10]

Cc1cccc(N(C)C(=S)Oc2ccc3c(c2)CCC3)c1
inactive: Potency [1] | outcome [2] | Potency [3] | Potency [4] | Potency [5] | Potency [6] | Potency [12] | Potency [13] | Potency [9]

CCC[C@H](N[C@@H](C)C(=O)N1[C@H](C(=O)O)C[C@@H]2CCCC[C@@H]21)C(=O)OCC
inactive: Potency [1] | outcome [2] | Potency [3] | Potency [4] | Potency [5] | Potency [6] | Potency [13] | Potency [8]

CCC(CN)=C(c1ccccc1)c1ccccc1
inactive: Potency [1] | outcome [2] | Potency [3] | Potency [4] | Potency [5] | Potency [6] | Potency [12] | Potency [13] | Potency [8] | Potency [9] | Potency [10]

OC(CCCN1CCCCC1)(c1ccccc1)c1ccccc1
inactive: Potency [1] | outcome [2] | Potency [3] | Potency [4] | Potency [5] | Potency [6] | Potency [12] | Potency [8] | Potency [10]

OCCOCCN1CCN(C(c2ccccc2)c2ccc(Cl)cc2)CC1 (stereo not given)
inactive: Potency [1] | outcome [2] | Potency [3] | Potency [4] | Potency [5] | Potency [6] | Potency [12] | Potency [13] | Potency [8] | Potency [9] | Potency [10]

N#CC1(c2ccc(F)cc2)CCC(=O)CC1
inactive: Potency [1] | outcome [2] | Potency [3] | Potency [4] | Potency [5] | Potency [6] | Potency [12] | Potency [13] | Potency [8] | Potency [9] | Potency [10]

COC(=O)C1=C(C)NC(COC(N)=O)=C(C(=O)OC(C)C)C1c1cccc(Cl)c1Cl (stereo not given)
inactive: Potency [1] | outcome [2] | Potency [3] | Potency [4] | Potency [5] | Potency [6] | Potency [12] | Potency [9]

CCn1ccc(NS(=O)(=O)c2ccc(N)cc2)nc1=O
inactive: Potency [1] | outcome [2] | Potency [3] | Potency [4] | Potency [5] | Potency [6] | Potency [12] | Potency [8] | Potency [9] | Potency [10]

CC(=O)N1CCN(c2ccc(O)cc2)CC1
inactive: Potency [1] | outcome [2] | Potency [3] | Potency [4] | Potency [5] | Potency [6] | Potency [12] | Potency [9] | Potency [10]

CCC(=O)O[C@H]1[C@H](O[C@@H]2[C@@H](C)[C@H](O[C@H]3C[C@@](C)(OC)[C@@H](O)[C@H](C)O3)[C@@H](C)C(=O)O[C@H](CC)[C@@](C)(O)[C@H](O)[C@@H](C)C(=O)[C@H](C)C[C@@]2(C)O)O[C@H](C)C[C@@H]1N(C)C
inactive: Potency [1] | outcome [2] | Potency [3] | Potency [4] | Potency [5] | Potency [6] | Potency [12] | Potency [13] | Potency [8] | Potency [9] | Potency [10]

Cc1[nH]cnc1-c1ccc(Cl)cc1
inactive: Potency [1] | outcome [2] | Potency [3] | Potency [5] | Potency [6] | Potency [12] | Potency [7] | Potency [13] | Potency [8] | Potency [10]

Cc1ccc(Cl)c(OCC(O)CNC(C)(C)C)c1 (stereo not given)
inactive: Potency [1] | outcome [2] | Potency [3] | Potency [5] | Potency [6] | Potency [12] | Potency [7] | Potency [13] | Potency [8] | Potency [9]

CCCCN(CCN(CCCC)C(=O)N1CCOCC1)C(=O)N1CCOCC1
inactive: Potency [1] | outcome [2] | Potency [3] | Potency [4] | Potency [6] | Potency [13] | Potency [8] | Potency [9]
active: Potency [10] 23.7 µM

O=C(CCOCCOCCOCCOCCC(=O)Nc1c(I)cc(I)c(C(=O)O)c1I)Nc1c(I)cc(I)c(C(=O)O)c1I
inactive: Potency [1] | outcome [2] | Potency [3] | Potency [5] | Potency [6] | Potency [12] | Potency [7] | Potency [13] | Potency [8] | Potency [9] | Potency [10]
